This is one part of the list. Calls of active or inactive are those of the source.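 The calls were made as follows: active = inhibition of LYPLA2 enzyme probe labeling above about 50% (limit read from the data); inactive = inhibition below that limit.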

The target in the assay is Acyl-protein thioesterase 2 (Homo sapiens) (UniProt O95372). Nature of the assay: blockade of human LYPLA2 probe labeling – gel-based competitive ABPP, fluorescence, assay provider, late-stage follow-up (AID 652029).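 Also: loss of FP-Rh probe labeling of the LYPLA2 gel band measured as band density; 0% = DMSO only control band and 100% = blank gel background.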 As to conditions: rhLYPLA2 in mouse brain proteome, gel ABPP FP-Rh; at 20 µM; stronger effect = higher value.
Sequence of Acyl-protein thioesterase 2 (Homo sapiens) (O95372 whole entry, looked up): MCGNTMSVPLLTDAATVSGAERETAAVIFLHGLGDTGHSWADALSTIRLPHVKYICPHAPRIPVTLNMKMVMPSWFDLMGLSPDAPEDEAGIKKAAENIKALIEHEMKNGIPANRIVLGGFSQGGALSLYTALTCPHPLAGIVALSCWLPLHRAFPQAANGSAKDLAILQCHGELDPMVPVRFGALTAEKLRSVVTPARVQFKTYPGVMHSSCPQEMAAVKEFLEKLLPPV
As to `CC(=O)c1ccc(N2CCN(C(=O)C3CCN(S(=O)(=O)c4ccc5c(c4)CC(C)N5C(=O)C4CC4)CC3)CC2)cc1` (stereo not given), the inhibition is 70% (active).
Under `CCC(=O)c1ccc(OCC(O)CN2CCN(c3cccc(C(F)(F)F)c3)CC2)cc1` (stereo not given) stands 18% (inactive); under `O=C1C2CCCN2C(=O)N1CCCCN1CCN(c2cccc(C(F)(F)F)c2)CC1` (stereo not given), 44% (inactive).
Regarding `COc1ccc(N2CCN(C(=O)c3ccc(N4CCCCS4(=O)=O)cc3)CC2)cc1`, the inhibition was 49% (inactive).
`O=C(CCCN1C(=O)c2cccc3cccc(c23)C1=O)N1CCN(Cc2ccc3c(c2)OCO3)CC1`: the inhibition is 25% (inactive).

The record behind these values is PubChem BioAssay AID652029 (The Scripps Research Institute Molecular Screening Center, 2013).
